Results from PubChem BioAssay (NCATS).
A number with no mark means an inactive call. Calls come from the whole dose curve; as a rule, active = well fitted curve in the direction sought with a large enough effect; inconclusive = small, poorly fitted or top-dose-only effect, or another doubt; inactive = no such curve, though single readings can be large; an effect the other way counts as inactive or inconclusive. Results filed as inconclusive are left out.

system: Nanoluciferase (engineered Oplophorus gracilirostris luciferase); test: Primary Nanoluciferase (NLuc) qHTS assay for identification of artifact compounds. (AID 1845222); conditions: NLuc-conditioned medium, Nano-Glo luminescence, 5 min; series mostly up to 54.1 µM; activity, negative = inhibition: at the top concentration;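 note: NLuc secreted into diluted conditioned medium of S16 cells; 0% = DMSO and -100% = no enzyme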
How it was run: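 Using secreted nanoluciferase in S16 culture medium (0.22 um filtered, 1:55 dilution), compounds were preincubated 15 min at RT. Signal was generated with Nano-Glo reagent (1:100) over 5 min.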

Row | SMILES | activity, negative = inhibition
1 | CC/C(C)=C/C(=O)OC1C(OC2(C)CCC3C(C4C(C)CCC42)C3(C)C)OC(C)C(O)C1O (centres undefined) | 2.51% [at 25.7 µM]
2 | CC(C)S(=O)(=O)c1ccc2nccc(Nc3ccc4scnc4c3)c2c1 | 1.92%
3 | C=CC(C)(O)CC[C@@H]1[C@@]2(C)CCCC(C)(C)C2CC[C@@]1(C)O (some centres undefined) | 3.47%
4 | Cc1c(Cl)cccc1S(=O)(=O)Nc1nc(NCCc2ccccc2)nc2c1CN(Cc1ccccc1)CC2 | 0.903%
5 | COc1cc2c(cc1OC)CN(C(=O)/C=C/c1c(-c3ccccc3)n(C)c3ncccc13)CC2 | -6.91%
6 | CC(C)C(C)C(O)C1CC23CC(=O)C4(O)C(=C2CCC3C1C)C=CC1(O)CC(O)CCC14C (centres undefined) | -3.36% [at 25.7 µM]
7 | S=C(c1ccc(-c2ccc(Cl)c(Cl)c2)o1)N1CCCCC1 | -3.44%
8 | CN[C@@H]1[C@H](O[C@H]2[C@H](O[C@@H]3[C@@H](O)[C@H](O)[C@@H](N=C(N)N)[C@H](O)[C@H]3N=C(N)N)O[C@@H](C)[C@]2(O)CO)O[C@@H](CO)[C@H](O)[C@H]1O | -1.06%
9 | CCC(C)/C=C(C)/C=C/C1=CC2=C(Cl)C(=O)C(C)(OC(C)=O)C(=O)C2(O)C(OC)O1 (centres undefined) | -6.01% [at 25.7 µM]
10 | O=C(NCCN1CCN(c2cccc3c2OCCO3)CC1)c1ccc(F)cc1 | 1.32%
11 | Cc1cc2c(F)c(Oc3ncnn4cc(OCC(C)OC(=O)C(C)N)c(C)c34)ccc2[nH]1 (centres undefined) | 0%
12 | CCCn1cc2c(nc(NC(=O)Nc3ccc(OC)cc3)n3nc(-c4ccco4)nc23)n1 | -1.7%
13 | CC[C@H](C)/C=C(C)/C=C/C1=CC2=CC(=O)[C@]3(C)OC(=O)[C@@H](C(C)=O)[C@@H]3C2=CO1 | -8.01%
14 | C/C=C/C=C/c1cc2c(C=O)c(O)c(CC=C(C)C)cc2o1 | -20.3%
15 | CC[C@@H](Nc1c(Nc2cccc(C(=O)N(C)C)c2O)c(=O)c1=O)c1cc(C(C)C)co1 | -16.8%
16 | C=C(NC(=O)C(=C)NC(=O)c1csc(C2=NC3c4csc(n4)C4NC(=O)c5csc(n5)C(C(C)(O)C(C)O)NC(=O)C5CSC(=N5)/C(=C/C)NC(=O)C(C(C)O)NC(=O)c5csc(n5)C3(CC2)NC(=O)C(C)NC(=O)C(=C)NC(=O)C(C)NC(=O)C(C(C)CC)NC2C=Cc3c(C(C)O)cc(nc3C2O)C(=O)OC4C)n1)C(N)=O (centres undefined) | 0%
17 | CCC1C(=O)N(C)c2cnc(Nc3ccc(C(=O)NC4CCN(C)CC4)cc3OC)nc2N1C1CCCC1 (centres undefined) | -0.488%
18 | CN(C)C(=O)Nc1cc(-c2ccccc2)ccc1N(C)C | -6.26%
19 | C=C1/C(=C/C=C2\CCC[C@]3(C)[C@@H]([C@H](C)/C=C/[C@H](O)C4CC4)CC[C@@H]23)C[C@@H](O)C[C@@H]1O | 0.692%
20 | CC(C)NC(=O)COc1cccc(-c2nc(Nc3ccc4[nH]ncc4c3)c3ccccc3n2)c1 | -25.3%
21 | C=C1C(=O)OC2CC(C)C(CCC(C)=O)=CCC12 (centres undefined) | 4.31%
22 | COc1ccc2nc3n[nH]c(C)c3c(NCCOCCO)c2c1 | -11.4%
23 | NC(=O)c1cnc(N[C@@H]2CCCC[C@H]2N)nc1Nc1cccc(-n2nccn2)c1 | 0%
24 | CCC(C)C(=O)O[C@H]1[C@@H](OC(=O)c2ccoc2)C[C@](C)(O)[C@]23OC(C)(C)[C@H](C[C@H](OC(=O)c4ccoc4)[C@]12COC(C)=O)[C@H]3OC(C)=O (some centres undefined) | -2.4% [at 25.7 µM]
25 | COc1ccc(-c2c(C)nn3c(NCCN4CCOCC4)cc(C)nc23)cc1OC | -3.07%
26 | CC(C)c1cc(-c2ccc(F)c3ccccc23)nc(N)n1 | 0.292%
27 | C=CC(=O)N1CCC[C@@H](n2nc(-c3cccc(C(=O)Nc4ccc(C(C)C)c(C)c4)c3)c3c(N)ncnc32)C1 | 4.1%
28 | Cc1onc(-c2ccccc2)c1C(=O)N1CCN(c2ccc([N+](=O)[O-])cc2Cl)CC1 | 1.72%

system: not listed separately; test: Primary redox qHTS assay for identification of artifact compounds. (AID 1845223); conditions: Amplex Red/HRP redox cycling with DTT, fluorescence; series mostly up to 53.8 µM; redox activity (% of DA3003): at the top concentration;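 note: 0% = DMSO and 100% = reference compound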
How it was run: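 Amplex Red (25 uM) and HRP (250 mU/mL) in HBSS, with compounds for 15 min, then 250 uM DTT for 30 min, room temperature, dark. Fluorescence 525/598 nm read; normalized to DMSO and 10 uM DA3003; Hill fit.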

Row | SMILES | redox activity (% of DA3003)
29 | O=C(Nc1ncc([N+](=O)[O-])s1)c1ccccc1O | -1.31%
30 | CC/C(C)=C/C(=O)OC1C(OC2(C)CCC3C(C4C(C)CCC42)C3(C)C)OC(C)C(O)C1O (centres undefined) | 3.57% [at 25.6 µM]
31 | CC(C)S(=O)(=O)c1ccc2nccc(Nc3ccc4scnc4c3)c2c1 | 14.9%
32 | Cn1sc(=O)n(Cc2ccccc2)c1=O | -3.4%
33 | CC(C)C(C)C(O)C1CC23CC(=O)C4(O)C(=C2CCC3C1C)C=CC1(O)CC(O)CCC14C (centres undefined) | 8.52% [at 25.6 µM]
34 | S=C(c1ccc(-c2ccc(Cl)c(Cl)c2)o1)N1CCCCC1 | -3.92%
35 | CN[C@@H]1[C@H](O[C@H]2[C@H](O[C@@H]3[C@@H](O)[C@H](O)[C@@H](N=C(N)N)[C@H](O)[C@H]3N=C(N)N)O[C@@H](C)[C@]2(O)CO)O[C@@H](CO)[C@H](O)[C@H]1O | -0.315%
36 | CCC(C)/C=C(C)/C=C/C1=CC2=C(Cl)C(=O)C(C)(OC(C)=O)C(=O)C2(O)C(OC)O1 (centres undefined) | 17.9% [at 25.6 µM]
37 | O=C(NCCN1CCN(c2cccc3c2OCCO3)CC1)c1ccc(F)cc1 | 1.06%
38 | COc1ccc2cc3c(NC(=O)c4ccco4)nn(C)c3nc2c1 | 16.1%
39 | CCCn1cc2c(nc(NC(=O)Nc3ccc(OC)cc3)n3nc(-c4ccco4)nc23)n1 | -0.395%
40 | CC[C@H](C)/C=C(C)/C=C/C1=CC2=CC(=O)[C@]3(C)OC(=O)[C@@H](C(C)=O)[C@@H]3C2=CO1 | 17%
41 | C/C=C/C=C/c1cc2c(C=O)c(O)c(CC=C(C)C)cc2o1 | 28.7%
42 | CN(C)C(=O)Nc1cc(-c2ccccc2)ccc1N(C)C | 9.91%
43 | CC(C)NC(=O)COc1cccc(-c2nc(Nc3ccc4[nH]ncc4c3)c3ccccc3n2)c1 | 1.93%
44 | C=C1C(=O)OC2CC(C)C(CCC(C)=O)=CCC12 (centres undefined) | -0.821%
45 | COc1ccc2nc3n[nH]c(C)c3c(NCCOCCO)c2c1 | -4.83%
46 | CCC(C)C(=O)O[C@H]1[C@@H](OC(=O)c2ccoc2)C[C@](C)(O)[C@]23OC(C)(C)[C@H](C[C@H](OC(=O)c4ccoc4)[C@]12COC(C)=O)[C@H]3OC(C)=O (some centres undefined) | 10.2% [at 25.6 µM]
47 | CC(C)c1cc(-c2ccc(F)c3ccccc23)nc(N)n1 | -1.98%
48 | C=CC(=O)N1CCC[C@@H](n2nc(-c3cccc(C(=O)Nc4ccc(C(C)C)c(C)c4)c3)c3c(N)ncnc32)C1 | -4.34%
49 | Cc1onc(-c2ccccc2)c1C(=O)N1CCN(c2ccc([N+](=O)[O-])cc2Cl)CC1 | -5.69%
